We go through five molecules from PubChem BioAssay (NCATS).

Assay [1] can be described thus: Cell Viability - BJ (AID 421; calls by dose curve;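 note: potency is the fitted concentration of half-maximal effect; cells exposed to compound for 40 hours at 37 °C before readout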). As to conditions: BJ fibroblast viability, qHTS. Summed up:
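Cytotoxicity in human BJ foreskin fibroblasts is scored as loss of cellular ATP after a 40-hour exposure, measured by luciferase luminescence. Controls are DMSO and 100 uM tamoxifen.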
In general terms: Quantitative high-throughput screening tests each substance at several concentrations.

Assay [2] in a line: Cell Viability - Jurkat (AID 426;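 active = dose-dependent loss of cell ATP signal giving a full or clear fitted curve, ranked by lower potency value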;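 note: potency is the fitted concentration of half-maximal effect; cells exposed to compound for 40 hours at 37 °C before ATP read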). The following applies: qHTS. Summed up:
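Cytotoxicity was scored as loss of cellular ATP, measured by luciferase-based luminescence, in Jurkat clone E6-1 cells after 40 h compound treatment; tamoxifen and doxorubicin served as positive controls.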

The nature of assay [3]: Cell Viability - Hek293 (AID 427;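 active = compounds whose dose-response curve shows a full or clear partial loss of cell viability, called from curve shape rather than a numeric limit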;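 note: potency is the fitted concentration of half-maximal effect; cells exposed to compound for 40 hours at 37 °C before reading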). The following applies: qHTS. An outline of the steps:
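qHTS, human embryonic kidney (adenovirus-transformed) cells; 40 hr cpd, 37 °C; CellTiter-Glo ATP luminescence. Norm: DMSO = 0, 100 uM tamoxifen = 100% inhibition. Hill-fit AC50.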

A short description of assay [4]: Cell Viability - HepG2 (AID 433; calls by dose curve;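 note: potency is the fitted concentration of half-maximal effect; potency for ATP loss meaning cytotoxicity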). The following applies: qHTS. Summed up:
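Cytotoxicity is scored as loss of intracellular ATP in HepG2 cells exposed to compounds for 40 h. Concentration-response curves, normalized to DMSO and 100 uM tamoxifen, give AC50 values.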

Assay [5] is described as follows: Cell Viability - MRC5 (AID 434; calls by dose curve;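 note: potency is the fitted concentration of half-maximal effect; cells exposed to compound for 40 hours at 37 °C; potency reflects cytotoxicity seen as loss of intracellular ATP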). As to conditions: MRC5 lung fibroblast viability, qHTS. Summed up:
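Decrease in intracellular ATP, quantified by luciferase light output, reflects compound toxicity toward MRC5 cells exposed for 40 hr in complete culture medium. Concentration-response curves, scaled between DMSO and 100 uM tamoxifen, gave AC50 values.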

Assay [6] is described as follows: Cell Viability - SK-N-SH (AID 435; calls by dose curve;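 note: potency is the fitted concentration of half-maximal effect; compound exposure lasted 40 h at 37 °C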). As to conditions: SK-N-SH neuroblastoma cell viability qHTS. An outline of the steps: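 Cells seeded at 1500 per well and incubated 5 hr at 37 °C. Compound added, then 40 hr at 37 °C. CellTiter-Glo added, 20 min at room temperature, luminescence read.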
The target in assay [7] is Mitogen-activated protein kinase 10 (Mus musculus) (UniProt Q61831). Kind of assay: JNK3 AlphaScreen Assay (AID 530; active = well fitted curve in either direction with a large enough effect, not every such curve was filed as active;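 note: kinase came from lysate of stimulated human HepG2 cells; signal reports phosphorylation of biotinylated GST-cJun 1-79 at Ser73 with 10 µM ATP; % is set by controls: 0 for no effect and ±100 for the full control effect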). The following applies: JNK3 lysate, c-Jun phosphorylation; series mostly up to 57.1 µM. An outline of the steps:
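Biotinylated GST-cJun(1-79) served as substrate for JNK3 in HepG2 lysates stimulated with IL-1beta and TNF-alpha. ATP was 10 uM final, pH 7.6. Ser73 phosphorylation was quantified by AlphaScreen (680 nm excitation).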
(Alpha assays give light when donor and acceptor beads are brought close together.)

The nature of assay [8]: Cell Viability - NIH 3T3 (AID 541).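 Note: plate controls were DMSO alone for no effect and tamoxifen positive control for full effect; nearly all actives have a fitted effect of over 25% in size.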 The following applies: NIH 3T3 cell viability, qHTS; activity change, negative = cytotoxicity: at 92.2 µM (top of the series). Summed up: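 In this cytotoxicity screen, acute toxicity is scored as an ATP drop measured by CellTiter-Glo in NIH 3T3 fibroblasts following a 40 hr, 37 °C incubation with compound.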
Assay [9] can be described thus: Cell Viability - H-4-II-E (AID 543). Note: % is set by controls: 0 for no effect and ±100 for the full control effect; nearly all actives have a fitted effect of over 35% in size. The following applies: H-4-II-E rat hepatoma viability; series mostly up to 92.2 µM. An outline of the steps: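 AC50 from Hill-modelled qHTS concentration-response curves. H-4-II-E rat hepatoma cells in complete medium, 40 hr exposure at 37 °C, viability by CellTiter-Glo ATP luminescence.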
The nature of assay [10]: Cell Viability - Mesenchymal (AID 546).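 Note: cells exposed to compound for 40 hours before reading.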 The following applies: mesenchymal cells viability, qHTS; activity change, negative = cytotoxicity: at 91.7 µM (top of the series). An outline of the steps:
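In this qHTS cytotoxicity format, glomerulus-derived human mesenchymal kidney cells received compound for 40 hr, then luciferase-based ATP quantitation. Concentration-response data were fitted with the Hill equation.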

A short description of assay [11]: Cellular Toxicity (caspase-3) HepG2 (AID 654).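 Note: cells exposed to compound for 16 hours before reading.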 The following applies: HepG2 caspase-3 activation, luminescence, 0% = DMSO only, 100% = tamoxifen; series mostly up to 92.2 µM. An outline of the steps:
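Concentration-response AC50 values reflect caspase-3/7 induction in HepG2 cells after 16 hours of compound exposure, quantified by luminescence from liberated aminoluciferin and referenced to 100 uM tamoxifen as full stimulation.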

The nature of assay [12]: Cellular Toxicity (caspase-3) HUV-EC-C (AID 656). The following applies: HUV-EC-C cells, caspase-3 activation (apoptosis), vehicle = 0, 100 µM tamoxifen = 100%; series mostly up to 92.2 µM. An outline of the steps:
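Read-out: luminescence proportional to caspase 3/7 activity, measured 20 min after adding Caspase-Glo 3/7 reagent. Cells (HUV-EC-C) had received compound for 16 hr at 37°C. Increases relative to DMSO and 100 uM tamoxifen gave concentration-response AC50 values.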

The nature of assay [13]: Cellular Toxicity (caspase-3) BJ (AID 658). The following applies: BJ fibroblasts, luminescence, normalized: DMSO 0%, staurosporine 100%; series mostly up to 91.7 µM. Summed up: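 Plated BJ cells (1000/well) rested 5 hr, received compound for 16 hr at 37 °C, then Caspase-Glo 3/7 reagent for 1 hr at room temperature before luminescence reading.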
Assay [14] in a line: Cellular Toxicity (caspase-3) MRC-5 (AID 659). As to conditions: MRC-5 cells, luminescence, normalized: DMSO 0%, 10 µM staurosporine 100%; series mostly up to 91.7 µM. Summed up:
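Apoptosis readout in MRC-5 cells: luciferase light generated after caspase 3/7 cleaves a peptide-aminoluciferin substrate, measured post 16 hr compound incubation at 37 °C.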

Assay [15] can be described thus: Cellular Toxicity (caspase-3) Mesangial (AID 660).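 Note: cells exposed to compound for 16 h before the caspase read.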 As to conditions: mesangial cells, normalized: DMSO 0%, 100 µM tamoxifen 100%; series mostly up to 91.7 µM. Summed up: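 AC50 values come from Hill-equation fits of caspase 3/7 activation, measured as Caspase-Glo luminescence in human glomerular mesangial cells exposed to compound for 16 h at 37 °C; 100% set by 100 uM tamoxifen.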

Assay [16] in a line: Cellular Toxicity (caspase-3) Hek293 (AID 664).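 Note: cells exposed to compound for 16 h at 37 °C before readout.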 As to conditions: HEK293 caspase-3 activation, DMSO = 0%, 100 µM tamoxifen = 100%; series mostly up to 92.2 µM. An outline of the steps: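 Apoptosis readout: Caspase-Glo 3/7 signal in human HEK293 cells following 16-hour compound incubation. Responses scaled between DMSO baseline and 100 uM tamoxifen.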
The nature of assay [17]: Cellular Toxicity (caspase-3) Renal Proximal Tubule (AID 667).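 Note: cells exposed to compound for 16 hours at 37 °C before detection.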 The following applies: renal proximal tubule cells, primary cells freshly taken from rat, solvent-only wells 0%, staurosporine 100%; series mostly up to 91.7 µM. An outline of the steps:
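In qHTS format, rat primary proximal tubule cells seeded at 1000 per well are exposed to compounds for 16 hours at 37 °C. An increase in Caspase-Glo 3/7 luminescence indicates caspase activation.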

Assay [18] can be described thus: qHTS Assay for Identification of Small Molecule Inducers of Hypoxia Response (AID 2120; active = well fitted curve in the direction sought with a large enough effect in the signal ratio, with a control signal flat, not every such curve was filed as active; the % refers to the signal ratio; note: 0% is about no effect). As to conditions: hypoxia response reporter cells, beta-lactamase ratio readout; series mostly up to 104 µM. Summed up:
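HRE-bla ME-180, 2500 cells/well, 0.5% dialyzed FBS medium; cpd titration, 17 h 37 degrees C; CCF4 2.5 h RT; Ex 405, Em 460/530 ratio -> %Activity, AC50.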

The nature of assay [19]: qHTS assay for small molecule antagonists of retinoid X receptor alpha signaling (AID 588546).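 Note: cells stimulated with 9-cis-retinoic acid as agonist; % is set by controls: 0 for no effect and ±100 for the full control effect.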 The following applies: HEK293T RXRa-UAS-bla, beta-lactamase ratio, antagonist mode; measured here: W530 green channel, cytotoxicity proxy. Summed up:
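Beta-lactamase reporter inhibition, read as CCF4 fluorescence ratio (ex 405, em 460/530 nm) after 2 h at RT. HEK293T UAS-bla cells, 2500/well, were stimulated with 9-cis-RA at 500 or 100 nM final alongside test compound for 18 h at 37 C.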

For assay [20], the target named is Peroxisome proliferator-activated receptor alpha (Homo sapiens) (UniProt Q07869). Description: qHTS assay for small molecule agonists of the peroxisome proliferator-activated receptor alpha (PPARalpha) signaling pathway (AID 651778). Note: % of control where 0% means no effect. As to conditions: PathHunter PPARalpha complementation, chemiluminescence, 6 h; max response: stronger effect = higher value. An outline of the steps: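 Cells plated at 2,000/well and held overnight at 37 C, 5% CO2, then compound added by pin tool for 6 hr; after PathHunter detection reagent and 60 min at room temperature, chemiluminescence from enzyme complementation was read.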
Chain of Peroxisome proliferator-activated receptor alpha (Homo sapiens) (Q07869 whole entry, looked up): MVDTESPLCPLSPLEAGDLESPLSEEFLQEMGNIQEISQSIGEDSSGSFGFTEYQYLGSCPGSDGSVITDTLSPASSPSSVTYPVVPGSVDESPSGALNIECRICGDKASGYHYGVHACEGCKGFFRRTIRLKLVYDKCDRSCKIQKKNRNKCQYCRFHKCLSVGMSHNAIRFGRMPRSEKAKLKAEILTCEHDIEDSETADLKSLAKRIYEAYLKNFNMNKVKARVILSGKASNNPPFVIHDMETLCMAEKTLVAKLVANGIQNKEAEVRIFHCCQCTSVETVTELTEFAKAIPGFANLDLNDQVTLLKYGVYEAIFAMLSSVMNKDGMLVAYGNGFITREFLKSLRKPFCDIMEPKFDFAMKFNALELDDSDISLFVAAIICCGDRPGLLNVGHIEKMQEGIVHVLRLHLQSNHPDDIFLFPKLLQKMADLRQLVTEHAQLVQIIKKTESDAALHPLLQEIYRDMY

Several values for one entry are separate records, joined by “and”; a condition that tells them apart may be missing. Equal entries are not always repeated. Results filed as inconclusive are left out. Activity calls are given as the source filed them. Unless noted, calls come from the whole dose curve; as a rule, active = well fitted curve in the direction sought with a large enough effect; inconclusive = small, poorly fitted or top-dose-only effect, or another doubt; inactive = no such curve, though single readings can be large; an effect the other way counts as inactive or inconclusive. A value given as a limit tells only on which side of the number the result lay.

For the molecule `COCC(=O)O`, the Potency in assay [1], in [2], in assay [3], in assay [4], in assay [5] and in assay [6] was > 92 µM (inactive) throughout. The Potency result in assay [7], in assay [8] and in assay [9] was “inactive” in each case. For the same molecule, the activity change, negative = cytotoxicity in assay [10] was 2.06% (inactive). For the same molecule, the molecule was called inactive in assay [11], in assay [12], in assay [13], in assay [14], in assay [15] and in assay [16]. Further, the call in [17] and in assay [18] was inactive. Moreover, the max response is 10.5% and -3.07% in [19]; -0.223% (inactive) and -0.993% (inactive) in assay [20].
For `CC1(C)S[C@@H]2[C@H](NC(=O)COc3ccccc3)C(=O)N2[C@H]1C(=O)O`, the max response in assay [19] is -19.5%; in [20] it was -2.73% (inactive).
`Cc1ccc([N+](=O)[O-])cc1N`: the Potency in assay [1], in [2], in assay [3], in [4], in assay [5] and in assay [6] was > 92 µM (inactive) in each case. Moreover, the Potency result in assay [7], in assay [8] and in assay [9] was “inactive” in each case. Moreover, the activity change, negative = cytotoxicity in assay [10] was -1.39% (inactive). Also, the outcome in assay [11], in assay [12], in assay [13], in [14], in assay [15] and in assay [16] was inactive. For the same molecule, the result in assay [17] and in [18] was inactive. The max response in [19] was -2.85% and -10.6%; in assay [20] it was -4.31% (inactive) and -1.18% (inactive).
With `COC(=O)c1ccc(C=O)cc1`, the Potency in assay [1], in assay [2], in assay [3], in assay [4], in [5] and in assay [6] was > 92 µM (inactive) throughout. The Potency result in assay [7] and in [9] was “inactive” each time. Further, the activity change, negative = cytotoxicity in [8] is -110% (active); in [10], -7.99% (inactive). Besides, the outcome in [11], in [12], in assay [13], in assay [14], in [15] and in [16] was inactive. Besides, the molecule was called inactive in assay [17] and in assay [18]. The max response in [19] was -1.3% and -26.3%; in assay [20], -7.41% (inactive) and -4.28% (inactive).
With `Nc1ccc(Cl)cc1Cl`, the Potency in assay [1], in [2], in [3], in assay [4], in assay [5] and in assay [6] was > 92 µM (inactive) throughout. Besides, the Potency entry in assay [8] and in assay [9] was “inactive” each time. In addition, the activity change, negative = cytotoxicity in assay [10] is 2.81% (inactive). For the same molecule, the result in [11], in assay [12], in assay [13], in [14], in [15] and in [16] was inactive. In addition, the outcome in assay [17] and in assay [18] was inactive. The max response in assay [19] was 2.24% and -0.667%; in assay [20], 3.51% (inactive) and 0.0732% (inactive).
